An excerpt weighted towards active compounds, which were near 0.97% of everything screened.
RPL19A-GFP yeast: yeast TOR pathway RPL19A-GFP modulation. AID 2025. percent response vs DMSO, % at 10 µM. 330,000 compounds, 0.3% hits. S. cerevisiae RPL19A-GFP strain, flow cytometry, 3 h; stronger effect = lower value;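 active = percent response vs DMSO below 50%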;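 also: median channel GFP fluorescence of the barcoded RPL19A-GFP strain; lower means less RPL19A-GFP as with rapamycin TOR inhibition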
GASC-1 inh: inhibitors of human GASC-1 (JMJD2C) demethylase; inhibition, % at 2.35 µM; AID 2099; GST-JMJD2C(1-420) H3K9me3 demethylation, DELFIA europium; Q9H3R0; 330,000 compounds, 0.069% hits;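 active = more than half of a compound's replicate wells show inhibition beyond 50%, single wells judged on their own value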;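 also: signal counts dimethyl H3K9 product captured on neutravidin plate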
Target sequence (Q9H3R0 1-420 limits assumed): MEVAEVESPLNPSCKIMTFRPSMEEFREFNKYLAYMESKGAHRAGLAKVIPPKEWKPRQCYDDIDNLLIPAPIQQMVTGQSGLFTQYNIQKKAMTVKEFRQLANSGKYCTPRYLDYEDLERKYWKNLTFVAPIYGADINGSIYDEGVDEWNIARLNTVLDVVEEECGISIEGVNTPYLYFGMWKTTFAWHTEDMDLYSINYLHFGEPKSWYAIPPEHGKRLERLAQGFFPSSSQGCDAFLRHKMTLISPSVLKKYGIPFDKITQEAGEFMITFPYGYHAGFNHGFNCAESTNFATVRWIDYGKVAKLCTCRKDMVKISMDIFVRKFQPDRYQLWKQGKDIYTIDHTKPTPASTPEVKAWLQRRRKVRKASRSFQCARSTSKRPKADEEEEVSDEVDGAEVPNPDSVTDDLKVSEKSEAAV
AGP1-GFP MLPCN: alters AGP1-GFP fluorescence in TOR pathway yeast screen; AID 2066; S. cerevisiae AGP1-GFP multiplex flow cytometry, 3 h; GFP as percent of DMSO wells; 320,000 compounds, 0.02% hits; GFP response vs DMSO, % at 10 µM;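 active = GFP response relative to DMSO above a set limit, near screen average plus 3 SD, cut at about 150% in these data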;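 also: median GFP channel fluorescence of the gated AGP1 strain per well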
CIT2 TOR yeast: modulators of TOR pathway CIT2-GFP in S. cerevisiae | 320,000 compounds, 0.065% hits | GFP response vs DMSO, % at 10 µM | S. cerevisiae CIT2-GFP strain, flow cytometry, 3 h; 100 means same as DMSO wells;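 active = GFP response relative to DMSO above a set limit, near the screen mean plus 3 SD, cut at about 150% in these data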;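 also: ratio of well median GFP fluorescence to mean of DMSO wells on the plate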
MEP2 TOR yeast: alters MEP2-GFP fluorescence in TOR pathway yeast screen; S. cerevisiae MEP2-GFP strain, flow cytometry GFP, 3 h; 100% = DMSO control level; GFP response vs DMSO, % at 10 µM; 330,000 compounds, 0.51% hits;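 active = GFP response versus DMSO above a set limit, roughly screen mean plus 3 SD, cut at about 180% in these data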;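 also: median GFP fluorescence of the barcode-gated MEP2-GFP cells per well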
LAP4-GFP MLPCN: yeast TOR pathway LAP4-GFP modulation; 320,000 compounds, 0.34% hits; GFP response vs DMSO, % at 10 µM; S. cerevisiae LAP4-GFP multiplex, flow cytometry GFP, 3 h; median GFP as percent of DMSO wells;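 active = GFP response vs DMSO above a set limit, about the screen mean plus 3 SD, cut at about 150% in these data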
LAP4-GFP pick2: yeast LAP4-GFP modulation, second cherry pick; shares compounds with LAP4-GFP MLPCN; 590 compounds, 20% hits; S. cerevisiae LAP4-GFP strain, flow cytometry GFP, 3 h; GFP response vs DMSO, % at 10 µM;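 active = GFP signal as percent of the solvent control above about 150%, meaning raised reporter expression, limit read from the data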
MEP2-GFP pick2: yeast MEP2-GFP modulation, second cherry pick. shares compounds with LAP4-GFP MLPCN. S. cerevisiae MEP2-GFP strain, flow cytometry GFP, 3 h. GFP response vs DMSO, % at 10 µM. 590 compounds, 10% hits. AID 2622;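 active = GFP signal above 150% of the solvent control wells, that is a rise of more than half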;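 also: median channel GFP fluorescence of all gated yeast cells per well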
RPL19A GFP CP2: second confirmation of modulators of TOR reporter RPL19A-GFP in yeast | shares compounds with LAP4-GFP MLPCN | S. cerevisiae RPL19A-GFP strain, flow cytometry GFP, 3 h; stronger effect = lower value; 100% means same as DMSO wells | GFP response vs DMSO, % at 10 µM | 590 compounds, 3% hits;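 active = under 65% GFP response relative to DMSO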;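 also: median GFP channel fluorescence per well over the all cells gate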
CIT2-GFP pick2: reconfirmed modulator of CIT2-GFP TOR reporter in yeast; shares compounds with LAP4-GFP MLPCN; S. cerevisiae CIT2-GFP strain, flow cytometry GFP, 3 h; DMSO control wells read 100%; GFP response vs DMSO, % at 10 µM; 590 compounds, 8% hits;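 active = GFP response vs DMSO above about 150%, limit read from the data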;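 also: median green fluorescence per well over all gated yeast cells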
AGP1-GFP pick2: reconfirmed modulator of AGP1-GFP TOR reporter in yeast; shares compounds with LAP4-GFP MLPCN; S. cerevisiae AGP1-GFP strain, flow cytometry GFP, 3 h; percent response vs DMSO, % at 10 µM; 590 tested, under 10 active;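 active = over 150 percent of DMSO response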;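 also: median GFP channel fluorescence over all cells without mother daughter split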
Yeast autofluor: compound is autofluorescent in yeast s288c cells; S. cerevisiae s288c, 520 nm autofluorescence, flow cytometry, 3 h; stronger effect = higher value; zero means same as solvent-only cells; fluorescence change (kMESF span) at 33 µM; 610 tested, under 10 active; shares compounds with LAP4-GFP MLPCN;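 active = fluorescence span over the dose series, or activity score, above about 33, limit read from the data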
s288c autofl DR: yeast s288c autofluorescence artifact in dose response | fluorescence change (span) at 33 µM | 110 tested, under 10 active | S. cerevisiae s288c parental, compound autofluorescence, flow cytometry, 3 h | shares compounds with LAP4-GFP MLPCN;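 active = fluorescence change span, or the activity score built from it, above 25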
TORC1 bypass gr: stops wildtype yeast growth while TORC1 bypass cells still grow; AID 504456; 120 tested, under 10 active; growth rating (0-3) at 30 µM; S. cerevisiae BY4741 spot growth rating, 48-72 h; stronger effect = lower value; shares compounds with LAP4-GFP MLPCN;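 active = growth rating at most 1 for wild type yeast while the TORC1 bypass strain still grows fully, rated 3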
Hits are given with their value; n = inactive; u = inconclusive; x = no result given; [ ] = dose if it differs, or a comment.

SMILES | RPL19A-GFP yeast | GASC-1 inh | AGP1-GFP MLPCN | CIT2 TOR yeast | MEP2 TOR yeast | LAP4-GFP MLPCN | LAP4-GFP pick2 | MEP2-GFP pick2 | RPL19A GFP CP2 | CIT2-GFP pick2 | AGP1-GFP pick2 | Yeast autofluor | others
COc1cccc(CCNC(=O)CCc2nnc(-c3cc(C)oc3C)o2)c1 | n | n | n | n | n | n | x | x | x | x | x | x
CCCc1c(C)nc(N2CCN(c3ccccc3F)CC2)[nH]c1=O | n | n | n | n | n | n | x | x | x | x | x | x
CSc1nsc(SCC(=O)Nc2cccc(NC(C)=O)c2)n1 | n | n | n | n | n | n | x | x | x | x | x | x
COc1ccc(N=Cc2nc(-c3ccco3)oc2O)cc1 | n | n | n | n | n | n | x | x | x | x | x | x
O=C(/C=C/c1cc(Br)ccc1O)c1ccco1 | n | n | n | n | n | 196 | x | x | x | x | x | n
O=[N+]([O-])c1cc(S(=O)(=O)C(F)(F)F)ccc1Sc1nc2ccccc2s1 | n | n | n | n | n | 159 | x | x | x | x | x | n | s288c autofl DR=n;TORC1 bypass gr=n
O=c1c(-c2ccc(Cl)cc2)[n+]([O-])c2ccccc2n1O | n | n | n | n | n | 165 | x | x | x | x | x | n
O=C(Nc1ccccc1)ON=C1CCCC1 | n | n | n | n | n | n | n | n | n | n | n | n
COc1cc(C=C2C(=O)c3ccccc3C2=O)cc(OC)c1 | n | n | n | n | n | n | n | n | n | n | n | n
O=[N+]([O-])c1cc(O)c2ncccc2c1 | n | n | n | n | n | 169 | x | x | x | x | x | n | s288c autofl DR=n;TORC1 bypass gr=n
CC(=O)c1sc2nc(-c3cccs3)ccc2c1N | n | n | n | n | n | 175.5 | n | n | n | n | n | x
Cc1cc(C(=O)Nc2ccc3c(c2)OCO3)no1 | n | n | n | 157 | n | n | n | n | n | n | n | x
COc1ccc(N2C(=O)C(Cl)=C(Oc3cccc(OC)c3)C2=O)cc1 | n | n | n | n | n | 198 | x | x | x | x | x | n
CCN(c1ccccc1)S(=O)(=O)c1ccc(OC)c(NC(=O)c2cc(F)c(F)c(F)c2F)c1 | n | n | n | n | n | 177 | n | n | n | n | n | x
CN(CC(=O)Nc1cccc(F)c1)C(=O)CCCNC(=O)c1ccc(Cl)cc1 | n | n | n | n | n | n | x | x | x | x | x | x
Clc1ccc(N=c2ssnc2Cl)cc1 | n | u | n | n | n | 156 | x | x | x | x | x | n | s288c autofl DR=n;TORC1 bypass gr=n
Cc1ccccc1NC(=O)NC1(C(=O)N2CCC(O)CC2)CCCCC1 | n | n | n | n | n | n | x | x | x | x | x | x
COc1ccc(C2(c3ccc(OC)cc3)NC(=O)N(CC(=O)Nc3ccccc3C(F)(F)F)C2=O)cc1 | n | n | n | n | n | n | x | x | x | x | x | x
CCCN1CCC(=O)N([C@H](CN=[N+]=[N-])CC(C)C)CC1 | n | n | n | n | n | n | x | x | x | x | x | x
CCc1nnc(NS(=O)(=O)c2ccc(NC(=O)c3cccc(OC)c3)cc2)s1 | n | n | n | n | n | n | x | x | x | x | x | x
O=C1c2ccccc2C(=O)N1OS(=O)(=O)c1ccccc1 | n | n | n | n | n | 223.3 | n | 159.7 | n | n | n | n
O=C(CSc1ccc(-c2ccccn2)nn1)Nc1ccc(F)cc1F | n | n | n | 161 | n | n | n | n | n | n | n | x
COc1ccccc1[C@]1(C)ON(c2ccccc2C(F)(F)F)C1=O | n | n | n | n | n | 156 | 150 | n | n | n | n | n
N=C1S/C(=C\c2ccco2)C(=O)N1c1nccs1 | n | n | n | n | n | 167.9 | x | x | x | x | x | n
O=C(OCC(=O)N1N=C(c2ccc(Cl)cc2)CC1c1ccco1)c1cccnc1 (centres undefined) | n | n | n | n | n | n | x | x | x | x | x | x
SMILES | RPL19A-GFP yeast | GASC-1 inh | AGP1-GFP MLPCN | CIT2 TOR yeast | MEP2 TOR yeast | LAP4-GFP MLPCN | LAP4-GFP pick2 | MEP2-GFP pick2 | RPL19A GFP CP2 | CIT2-GFP pick2 | AGP1-GFP pick2 | Yeast autofluor | others
Cc1cc(NC(=O)CSCC(=O)N2CCN(c3ccccc3)CC2)no1 | n | n | n | n | n | n | x | x | x | x | x | x
O=C(COC(=O)C1CCN(C(=O)c2ccc(Cl)cc2)CC1)Nc1ccccc1F | n | n | n | n | n | n | x | x | x | x | x | x
CNc1nc(N)c([N+](=O)[O-])c(NC2CCCCC2)n1 | n | n | n | n | n | n | x | x | x | x | x | x | s288c autofl DR=n;TORC1 bypass gr=n
COc1ccc([C@]2(C(C)C)ON(c3ccccc3C(F)(F)F)C2=O)cc1 | n | n | n | n | n | n | n | n | n | n | n | n
Cc1cc(Cl)ccc1OCCCC(=O)N1CCCCC1 | n | n | n | n | n | n | x | x | x | x | x | x
CCN(CC(=O)Nc1c(F)cccc1F)C(=O)COc1cccc2c1OC(C)(C)C2 | n | n | n | n | n | 185 | n | n | n | n | n | x
CCOC(=O)N1CCN(c2ccnc3cc(Cl)ccc23)CC1 | n | n | n | n | n | n | x | x | x | x | x | x
Cc1nc(C)n(C(C)CNS(=O)(=O)c2ccc(Cl)cc2)n1 (centres undefined) | n | n | n | n | n | n | x | x | x | x | x | x
CCCCN1C(C(=O)Nc2ncccn2)=C(O)c2ccccc2S1(=O)=O | n | n | n | n | n | n | x | x | x | x | x | x
O=C(NCc1ccccc1)C(c1ccco1)N(C(=O)c1csnn1)C1CC1 (centres undefined) | n | n | n | n | n | n | x | x | x | x | x | x
Cc1ccc(-c2nnc(N3CCN(S(C)(=O)=O)CC3)c3ccccc23)cc1 | n | n | n | n | n | n | x | x | x | x | x | x
O=C(Oc1c(Cl)cc(Cl)c2cccnc12)c1cccs1 | n | n | n | n | n | 222 | 201 | n | n | n | n | n
